The whole screen tested about 48,000 compounds, of which about 13,000 (27%) showed an effect of 50% or more. Some of the results follow.
Test system: Wolbachia pipientis
Assay: Anti-Wolbachia Cell-Based Screen
Format: functional
Set-up: scale not given: in the data most compounds retested in dose-response had high values
Conditions: 5 µM

**Q.** For `CCN(CC)C(CNCc1ccc(C)o1)c1ccco1` (stereo not drawn), which “Percent Effect” value is on record?
**A.** 6.767%

**Q.** With `OCCN1CCN(CC(O)c2cc(Cl)ccc2Cl)CC1` (stereo not drawn) as the molecule, how does the “Percent Effect” value read?
**A.** -2.66%

**Q.** Which “Percent Effect” value does the source give for `Cc1noc(CN2CCN(Cc3cccs3)CC2)n1` here?
**A.** 0.5359%

**Q.** `CCc1cnc(CNc2ccc(C(=O)N3CCCC(C)C3)cc2C)o1` (stereo not drawn) was tested. Which “Percent Effect” value did it give?
**A.** 0.007999%

**Q.** `Cl.O=C(CN1CCC[C@@H]1C(=O)O)NCCOc1cccc(C(F)(F)F)c1` was tested. Which “Percent Effect” value did it give?
**A.** -3.641%

**Q.** Which “Percent Effect” value does the source give for `COc1ccccc1CC1CCCN1C(=O)c1cn[nH]c1C` (stereo not drawn) here?
**A.** 6.47%

**Q.** For `CCS(=O)(=O)N1CCc2ccc(NC(=O)Nc3cccc(SC)c3)cc21`, which “Percent Effect” value is on record?
**A.** 9.677%

**Q.** With `COCCC1(CNC(=O)NCC2CCCN(C)C2)CCC1` (stereo not drawn) as the molecule, how does the “Percent Effect” value read?
**A.** 8.648%

**Q.** How did the “Percent Effect” value turn out when `CN(C)C(=O)c1cncnc1-c1ccc(CNC(=O)C2CC2)cc1` was run?
**A.** 73.6%

**Q.** For `Cc1ccccc1CSc1ncccc1C(=O)N(C)C`, which “Percent Effect” value is on record?
**A.** 111%

**Q.** How did the “Percent Effect” value turn out when `CCc1ccccc1OCCN(C)C(=O)CCN1CCCO1` was run?
**A.** 2.484%

**Q.** How did the “Percent Effect” value turn out when `COCCN(CC(C)C)c1cc(C)ncn1` was run?
**A.** 0.855%

**Q.** Which “Percent Effect” value does the source give for `CN(Cc1cccnc1)C[C@@H]1OC[C@H]2CN(C(=O)C3CC3)CC[C@H]21.O=C(O)C(F)(F)F.O=C(O)C(F)(F)F` here?
**A.** -11.76%

**Q.** With `COc1ccc(CC(=O)N2CCC[C@@H](N)[C@@H]2c2ccccc2F)cc1.Cl` as the molecule, how does the “Percent Effect” value read?
**A.** 65.32%

**Q.** For `Cc1cc(F)ccc1OC1(C(=O)O)CCN(Cc2cccnc2)CC1`, which “Percent Effect” value is on record?
**A.** 3.989%

**Q.** For `Cc1cc(CN2CCN(C(c3ccccc3)c3ccccc3)CC2)no1`, which “Percent Effect” value is on record?
**A.** -4.667%

**Q.** For `C/N=C1\c2cc3cc(OC)ccc3n2CCN1C.Cl`, which “Percent Effect” value is on record?
**A.** 97.02%

**Q.** Which “Percent Effect” value does the source give for `Cc1cccc(CN2CC3(CCNCC3)OCC2=O)n1` here?
**A.** -5.931%

**Q.** How did the “Percent Effect” value turn out when `CCn1ncc(S(=O)(=O)N[C@@H]2CCC[C@@H](n3ccnc3)[C@@H]2O)c1C` was run?
**A.** 136.1%

**Q.** `Cc1ccc(S(=O)(=O)NC(=O)C2(c3ccc(F)cc3)CCC2)c(C)c1` was tested. Which “Percent Effect” value did it give?
**A.** 80.83%

**Q.** With `O=C1N(c2ccc(Cl)cc2)Cc2n[nH]c(=O)n21` as the molecule, how does the “Percent Effect” value read?
**A.** 3.53%

**Q.** With `O=C(NCCc1ccn(-c2ccc(F)cc2)n1)C1CCCO1` (stereo not drawn) as the molecule, how does the “Percent Effect” value read?
**A.** -8.284%

**Q.** Which “Percent Effect” value does the source give for `Cc1nc(CN2CCOC(CN(C)c3cccnn3)C2)cs1` (stereo not drawn) here?
**A.** 1.717%

**Q.** For `NS(=O)(=O)c1ccc(F)c(C(=O)NCCSC2CCCCC2)c1`, which “Percent Effect” value is on record?
**A.** -0.4963%

**Q.** `Cc1ccc(NC2(C(=O)NC(C)c3ncn[nH]3)CCCC2)cc1` (stereo not drawn) was tested. Which “Percent Effect” value did it give?
**A.** 4.641%

**Q.** How did the “Percent Effect” value turn out when `N#CCCN(CCC#N)C(=O)CN1CCCC1Cc1cccc(F)c1` (stereo not drawn) was run?
**A.** -4.236%

**Q.** `O=C(CC1CN(Cc2ccccc2)CCO1)NC1CCCC1` (stereo not drawn) was tested. Which “Percent Effect” value did it give?
**A.** 4.16%

**Q.** How did the “Percent Effect” value turn out when `Cc1ccc2c(c1)C(N1CCOCC1)CC21CCNCC1` (stereo not drawn) was run?
**A.** -7.905%

**Q.** For `Cc1cc(NCC(=O)NCC(F)(F)F)nc(-c2ccncc2)n1`, which “Percent Effect” value is on record?
**A.** 6.905%

**Q.** For `Cc1cc(N2CCSCC2)ccc1NC(=O)N(CCO)C1CC1`, which “Percent Effect” value is on record?
**A.** -6.894%

**Q.** For `COC(=O)C1CCN(c2cc(C)nc(-c3ccncc3)n2)CC1`, which “Percent Effect” value is on record?
**A.** 111%

**Q.** `CC(C)C1=NOC2(CCN(C(=O)C3CCCC3)CC2)C1` was tested. Which “Percent Effect” value did it give?
**A.** 98.86%

**Q.** How did the “Percent Effect” value turn out when `CN1CCN(C)C2(CCN(C(=O)CC(F)(F)F)CC2)C1=O` was run?
**A.** 104%

**Q.** `CCn1ncnc1C(C)Nc1cc(C2CC2)ncn1` (stereo not drawn) was tested. Which “Percent Effect” value did it give?
**A.** 83.57%

**Q.** For `Cc1nc(N2C[C@@H](CN3CCCN(C)CC3)[C@@H](CO)C2)c2sccc2n1`, which “Percent Effect” value is on record?
**A.** 6.466%

**Q.** How did the “Percent Effect” value turn out when `O=C1CCC2(CCCN(C(=O)c3ccc[nH]3)C2)CN1Cc1cccnc1` (stereo not drawn) was run?
**A.** -3.42%

**Q.** `CCN1Cc2cc(OC)ccc2N(CC(C)(C)O)CCC1=O` was tested. Which “Percent Effect” value did it give?
**A.** 102.5%

**Q.** With `COc1ccccc1NCC(=O)NCc1ccc(-c2ccn[nH]2)cc1` as the molecule, how does the “Percent Effect” value read?
**A.** -17.15%

**Q.** `COCCCNc1c(-c2ccc(Cl)cc2)c(=O)c1=O` was tested. Which “Percent Effect” value did it give?
**A.** 75.4%

**Q.** Which “Percent Effect” value does the source give for `Cc1noc(C(C)C)c1C(=O)NCc1cccnc1` here?
**A.** 107.3%

**Q.** With `CS(=O)(=O)Cc1ccc(CNC(=O)c2cccnc2O)cc1` as the molecule, how does the “Percent Effect” value read?
**A.** 12.39%

**Q.** Which “Percent Effect” value does the source give for `COc1ccnc(N2CCN(C(=O)Cc3ccc(C)s3)CC2)n1` here?
**A.** 0.2283%

**Q.** `COC(=O)c1sccc1S(=O)(=O)N1CCC(Oc2cccc(C)n2)CC1` was tested. Which “Percent Effect” value did it give?
**A.** -4.236%

**Q.** How did the “Percent Effect” value turn out when `Cc1cc(CC(C)NC(=O)Cc2cc(F)ccc2C)[nH]n1` (stereo not drawn) was run?
**A.** -12.96%

**Q.** For `CCC(NC(=O)Nc1ccc(OC)c(C)c1)c1ccncc1` (stereo not drawn), which “Percent Effect” value is on record?
**A.** -4.572%

**Q.** How did the “Percent Effect” value turn out when `COc1cccc(CC(=O)N2Cc3nccn3CC(CN(C)C)C2)c1` (stereo not drawn) was run?
**A.** 80.89%

**Q.** For `CC(C)c1noc(CN2CCN(C(=O)c3ccccc3F)CC2)n1`, which “Percent Effect” value is on record?
**A.** 4.935%

**Q.** How did the “Percent Effect” value turn out when `Cc1cnn(CC2CCCCN2C(=O)c2ccc3[nH]c(=O)[nH]c3c2)c1` (stereo not drawn) was run?
**A.** 108.3%

**Q.** For `O=C(NCCN1CCC(c2cccs2)CC1)Nc1cccs1`, which “Percent Effect” value is on record?
**A.** -15.35%

**Q.** For `Cn1cc(CN2CCC(F)(F)C3(CCN(c4cccc(F)c4)C3)C2)cn1` (stereo not drawn), which “Percent Effect” value is on record?
**A.** 120.4%

**Q.** With `COc1cc(CN(C)C(=O)Cc2c(C)nn(C)c2C)ccc1OC(F)F` as the molecule, how does the “Percent Effect” value read?
**A.** -29.22%

**Q.** With `CC(C)c1nn(C)c(N(C)C)c1CNC1CCN(C2CC2)CC1.Cl` as the molecule, how does the “Percent Effect” value read?
**A.** -24.68%

**Q.** For `CN(C)C(=O)N1CCC2(CC1)NC(=O)c1ccccc12.Cl`, which “Percent Effect” value is on record?
**A.** -7.31%
